# Measurements as given in PubChem BioAssay AID1347406.
# Active and inactive are the calls of the source.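 How the source made its calls: active means IC50, the dose giving half inhibition, at or below 10 µM; inconclusive means IC50 above 10 µM up to 20 µM; inactive means IC50 over 20 µM.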
# Biological target: Ubiquitin-like modifier-activating enzyme 1 (Homo sapiens) (UniProt P22314)
# Assay: inhibition of ubiquitin E1 thioester formation – biochemical, gel-based, fluorescent Ub (AID 1347406)
# Details: fluorescent Ub gel imaging
# Ubiquitin-like modifier-activating enzyme 1 (Homo sapiens), sequence (P22314 whole entry, looked up): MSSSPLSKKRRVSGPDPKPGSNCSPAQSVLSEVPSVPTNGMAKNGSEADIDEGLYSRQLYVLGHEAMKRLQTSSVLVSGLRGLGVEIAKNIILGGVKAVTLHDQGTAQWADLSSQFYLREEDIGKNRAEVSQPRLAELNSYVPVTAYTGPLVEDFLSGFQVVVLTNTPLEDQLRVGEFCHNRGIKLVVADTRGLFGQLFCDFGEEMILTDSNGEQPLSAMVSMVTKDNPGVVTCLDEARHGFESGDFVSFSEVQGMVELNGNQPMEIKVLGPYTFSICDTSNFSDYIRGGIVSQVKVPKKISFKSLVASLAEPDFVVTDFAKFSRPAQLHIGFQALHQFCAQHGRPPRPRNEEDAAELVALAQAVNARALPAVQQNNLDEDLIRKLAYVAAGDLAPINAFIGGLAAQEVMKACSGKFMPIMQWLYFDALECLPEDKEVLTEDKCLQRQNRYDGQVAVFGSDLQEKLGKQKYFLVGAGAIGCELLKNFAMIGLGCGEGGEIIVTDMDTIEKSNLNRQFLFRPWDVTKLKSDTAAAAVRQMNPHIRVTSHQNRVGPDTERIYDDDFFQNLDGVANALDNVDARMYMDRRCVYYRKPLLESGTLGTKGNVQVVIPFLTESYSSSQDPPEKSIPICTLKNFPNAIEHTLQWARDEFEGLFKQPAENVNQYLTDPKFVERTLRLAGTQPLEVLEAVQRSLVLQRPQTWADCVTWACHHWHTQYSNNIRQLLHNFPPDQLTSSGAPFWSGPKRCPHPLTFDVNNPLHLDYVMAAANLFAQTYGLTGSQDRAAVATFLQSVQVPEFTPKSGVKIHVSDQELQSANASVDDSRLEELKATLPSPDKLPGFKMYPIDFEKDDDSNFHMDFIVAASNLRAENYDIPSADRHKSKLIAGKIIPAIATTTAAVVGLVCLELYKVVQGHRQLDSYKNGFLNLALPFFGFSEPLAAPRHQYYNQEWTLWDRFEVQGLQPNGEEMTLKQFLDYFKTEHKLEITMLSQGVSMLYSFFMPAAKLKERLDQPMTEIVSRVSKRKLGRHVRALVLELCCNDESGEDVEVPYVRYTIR
row,SMILES,outcome
1,CCNc1ccc(Br)cc(C(=O)/C=C/c2c(Cl)cccc2Cl)c1=O,inactive; >50 µM
2,CCCCCCCCCOc1ccc(C#CC(=O)O)cc1,inactive
3,CNc1ccccc(C(=O)C=Cc2ccc3c(c2)OCO3)c1=O,inactive; >50 µM
4,CCOC(=O)c1c(NC(=O)CCC(=O)O)sc(C)c1-c1ccc(CC(C)C)cc1,inactive; >50 µM
5,CN(CCC(=O)C=Cc1ccc(Cl)c(Cl)c1)CCc1ccc2c(c1)OCO2,inactive; >50 µM
6,NCCCSc1nc2c(c(=O)n1Cc1ccccc1)C1(CCCCC1)Cc1ccccc1-2,inactive; >50 µM
7,CCOc1ccc2nc3cc(NC(=O)c4ccco4)ccc3c(N)c2c1,inactive; >50 µM
